BAZ2B block: qHTS Assay for Inhibitors of BAZ2B; Bromodomain adjacent to zinc finger domain protein 2B (Homo sapiens), Q9UIF8; AlphaScreen BAZ2B-H3K14Ac peptide displacement; Potency, µM (top dose mostly 114 µM), inactives show top-dose activity change, negative = inhibition, most hits filed as inhibitors; 4.4% of 360,000 active; further: on the % scale 0 is the no-effect control and ±100 the full control effect; nearly all actives have a fitted effect of over 60% in size
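Multi-concentration screen (max 110 uM) measuring displacement of acetylated histone H3 peptide from BAZ2B by AlphaScreen, using 50 nM protein, 50 nM peptide and 10 ug/mL streptavidin donor plus Ni-chelate acceptor beads.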
Sfp inh: qHTS Assay for Inhibitors of Bacillus subtilis Sfp phosphopantetheinyl transferase (PPTase) | Potency, µM, for the others: largest response in the series, negative = inhibition, most hits filed as inhibitors | 3.5% of 310,000 active | Biochemical Sfp PPTase activity, qHTS;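 further: the enzyme is Sfp with the accession as filed and its product quenches rhodamine fluorescence; 0% = enzyme reaction without inhibitor and -100% = no enzyme wells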
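Fluorescence-quenching assay: 15 nM Sfp-PPTase preincubated 15 min at room temperature with compound, then 5 uM rhodamine-CoA and 12.5 uM BHQ-2-labelled YbbR peptide added. Fluorescence (ex 525/em 598 nm) read at start and after 30 min; difference gives rate.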
JMJD2A Tudor inh: qHTS Assay for Inhibitors of JMJD2A-Tudor Domain; AlphaScreen JMJD2A-Tudor / H3K4me3 peptide binding; Potency, µM (series often up to 114 µM), inactives show at the top dose activity change, negative = inhibition, actives largely listed as inhibitors; 4.4% of 390,000 active; further: on the % scale 0 is the no-effect control and ±100 the full control effect; nearly all actives have a fitted effect of over 50% in size
PLK1 PBD block: qHTS for Inhibitors of PLK1-PDB (polo-like kinase 1 - polo-box domain): Primary Screen. Serine/threonine-protein kinase PLK1 (Homo sapiens), P53350. Plk1 PBD binding of FITC phosphopeptide, fluorescence polarization. Potency, µM, for inactives: max response, negative = inhibition, actives largely listed as inhibitors. 2.8% of 360,000 active. AID 720504, 2013; further: series mostly up to about 57 µM; on the % scale 0 is the no-effect control and ±100 the full control effect; nearly all actives have a fitted effect of over 65% in size
G9a block: qHTS Assay for Inhibitors of Histone Lysine Methyltransferase G9a. G9a H3K9 monomethylation, AlphaScreen, 2 h. Potency, µM (highest dose often 102 µM), without a hit: top-dose activity, negative = inhibition, most hits filed as inhibitors. 8.8% of 350,000 active; further: on the % scale 0 is the no-effect control and ±100 the full control effect; nearly all actives have a fitted effect of over 75% in size
Target sequence (Q96KQ7 913-1193 limits assumed): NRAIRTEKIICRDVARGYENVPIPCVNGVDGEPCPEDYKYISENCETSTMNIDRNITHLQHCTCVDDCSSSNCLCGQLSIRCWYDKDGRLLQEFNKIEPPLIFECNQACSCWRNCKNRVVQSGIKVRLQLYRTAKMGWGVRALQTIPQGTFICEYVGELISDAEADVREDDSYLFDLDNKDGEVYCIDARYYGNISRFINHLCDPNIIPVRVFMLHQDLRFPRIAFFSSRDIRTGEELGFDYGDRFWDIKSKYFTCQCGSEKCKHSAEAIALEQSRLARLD
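AlphaScreen detection with an anti-monomethyl H3K9 antibody quantified product after a 2 h room-temperature reaction containing 500 nM biotinylated H3K9 peptide, 20 µM SAM and 20 nM enzyme, which had been preincubated 15 min with compound.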
HP1b binding inh: HTS for Inhibitors of HP1-beta Chromodomain Interactions with Methylated Histone Tails | AlphaScreen HP1-beta / biotin-H3K9me3 peptide binding | Potency, µM (doses to about 114 µM), for the others: top-dose activity change, negative = inhibition, hits mostly inhibitors | 0.56% of 390,000 active; further: nearly all actives have a fitted effect of over 70% in size
Target sequence (P83916 whole entry, looked up): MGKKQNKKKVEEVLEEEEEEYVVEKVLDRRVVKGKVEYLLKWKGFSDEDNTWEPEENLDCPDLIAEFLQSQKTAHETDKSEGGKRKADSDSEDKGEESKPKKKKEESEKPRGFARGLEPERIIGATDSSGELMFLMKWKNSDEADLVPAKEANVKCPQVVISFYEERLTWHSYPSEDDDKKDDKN
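HP1-beta protein (50 nM final) preincubated 30 min at room temperature with biotinylated H3(1-18)K9me3 peptide (50 nM) in PBS pH 7.4, 0.01% Tween-20, then compound added for 30 min. AlphaScreen streptavidin donor/nickel chelate acceptor beads (10 ug/mL final), 30 min dark, luminescence read.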
* marks the source's active call; other numbers are inactive results; ? = inconclusive; . = not tested or not shown; [ ] = remark or other dose. Shown are actives, neighbours in structure and some others; about 12% of the full set was active somewhere. The call rests on the fitted dose curve; in most records, active means well fitted curve in the direction sought with a large enough effect; inconclusive means small, poorly fitted or top-dose-only effect, or another doubt; inactive means no such curve, though single readings can be large; an effect the other way counts as inactive or inconclusive. Potency means the concentration at half of the fitted maximal effect.

SMILES	BAZ2B block	Sfp inh	JMJD2A Tudor inh	PLK1 PBD block	G9a block	HP1b binding inh
C#CC(c1ccccc1)(c1ccccc1)n1ccnc1	.	.	.	2%	.	.
O=C(N/N=C/c1cccc([N+](=O)[O-])c1)c1cc[n+](CCO)cc1	50µM*	8%	-23%	-6%	-37%	21%
O=C(COc1c(Cl)cccc1Cl)NN1C(=O)CSC1=S	-16%	12%	?	19µM*	-9%	-2%
O=C(NC(=S)NNC(=O)c1ccccc1O)c1cccs1	?	18%	45µM*	-19%	-16%	-27%
C/C(CC1CC(COCCC(C)C)OC1=O)=N\NC(N)=S (configuration not stated)	?	79µM*	?	-1%	7%[0.501 µM]	22%
Cc1ccc(-c2nnn(CC(=O)N(CC(=O)NC3CCCCC3)c3ccccc3F)n2)o1	?	-5%	-22%	-9%	35µM*	30%
COc1ccc(C(=O)NC(CCSC)C(=O)N2CCCCCC2)cc1 (configuration not stated)	-2%	7%	-5%	0%	14%	43%
Cc1ccc(C(=O)CC2(O)C(=O)N(Cc3ccccc3F)c3ccccc32)cc1 (configuration not stated)	?	.	-20%	.	-23%[59 µM]	17%
CCOC(=O)C1=C(CC)Nc2ccccc2N=C1NC(=O)c1ccc(S(=O)(=O)N(C)C)cc1	-2%	11%	?	2.7µM*	-23%[59 µM]	?
Cc1ccc(C)c(N2CCN(C(=O)Cn3nc(Cc4cccnc4)c4ccccc4c3=O)CC2)c1	?	.	?	.	-29%[59 µM]	5%
CCCCCc1nnc(NC(=O)Cc2ccc([N+](=O)[O-])cc2)s1	-2%	-7%	-32%	?	45µM*	6%
Cc1ccc(CSCCC(=O)N2CCN(c3ccc(F)cc3)CC2)cc1	-32%	.	?	.	?	-18%
O=C(N/N=C(\Cc1ncc[nH]1)c1ccccc1)c1cccnc1	14µM*	1%	50µM*	-14%	-11%	24%
Cc1cc(C(=O)NNC(=S)NCc2ccco2)n(C)n1	6%	7%	?	21µM*	?	?
CC1=NC(=O)C(N=Nc2cccc(O)c2)N1c1ccccc1 (configuration not stated)	20µM*	-7%	32µM*	1%	?	?
CCN(CC)CCN(C(=O)c1cc2ccccc2cc1OC)c1nc2ccc(OC)cc2s1	?	50µM*	?	3%	45µM*	-6%
CCOC(=O)C(NCc1ccccn1)(NC(=O)c1cccnc1)C(F)(F)F (configuration not stated)	56µM*	?	63µM*	-9%	-7%[12.7 µM]	42%
CCCCCSc1nnc(-c2cc(Br)ccc2N)c(=O)[nH]1	2%	5%	-9%	-23%	45µM*	39%
Fc1ccc(-n2[nH]nnc2=S)cc1N1CCCC1	?	79µM*	79µM*	?	?	?
Cc1cccc(-n2cc(-c3ccccc3)c3c(=O)[nH]cnc32)c1	45µM*	-15%	79µM*	?	?	?
O=[N+]([O-])c1ccc(S(=O)(=O)N/N=C/c2ccc3c(c2)OCO3)cc1	?	0%	-14%	-15%	50µM*	27%
CC(C)Oc1ccc(Cc2cnc(=S)[nH]c2N)cc1	-18%	4%	-15%	?	50µM*	40%
COc1cc(CNc2cccc3[nH]c(C(F)(F)F)nc23)cc(OC)c1	?	-18%	50µM*	27µM*	40µM*	28%
Clc1ccc(N=c2ssnc2Cl)nc1	-34%	21%	-28%	0.95µM*	-3%	-11%
O=C(Nc1cccc(S(=O)(=O)N2CCCC2)c1)c1cccc(OC(F)F)c1	-9%	.	-10%	1%	-36%	31%
SMILES	BAZ2B block	Sfp inh	JMJD2A Tudor inh	PLK1 PBD block	G9a block	HP1b binding inh
N[C@H](CCC(=O)NCC(=O)O)C(=O)O	.	-3%	.	.	36%[59 µM]	.
CCOC(=O)C1CCN(C(=O)C2CCN(C3=NS(=O)(=O)C(c4ccc(C)cc4)=C3CC)CC2)CC1	33%	.	-23%	.	37%[59 µM]	53%
Oc1ccc(/C=N/n2cc(-c3ccccc3)[nH]c2=S)cc1	.	18µM*	4µM*	-13%	2.5µM*	-14%
Cn1c[n+](C)cc1/C=N/O	89µM*	0%	50µM*	2%	40µM*	8%
CC(NC(=O)COC(=O)c1cc([N+](=O)[O-])ccc1N1CCOCC1)c1ccc(F)cc1 (configuration not stated)	50µM*	.	?	-7%	?	9%
COc1ccc(CN(Cc2ccccc2)C(=O)CN2CCN(C)CC2)cc1COc1ccc(NC(C)=O)cc1	.	.	35µM*	.	.	-6%
CCOC(=O)c1c(N)sc2c1CCCC2	?	?	?	?	?	-19%
COc1ccccc1Nc1nc(N)nc(CN2CCN(Cc3ccc4c(c3)OCO4)CC2)n1	?	?	-18%	7%	17%[12.7 µM]	21%
COCCCNC(=O)/C(C#N)=C/c1ccc(OCC(=O)O)c(OC)c1	20µM*	9%	50µM*	21µM*	13µM*	?
Cc1ccccc1CC1SC(N=C(N)N)=NC1=O (configuration not stated)	3%	8%	?	-7%	-7%	35%
COC(=O)c1ccc(/C=C/C(=O)c2ccc(OC)c(OC)c2)cc1	-34%	-5%	-27%	-10%	24%[0.501 µM]	2%
CCOC(=O)[C@H]1[C@H]2COc3ccc(C)cc3[C@@H]2N2C(=O)c3cc(C)ccc3NC(=O)[C@@]12C	.	.	-35%	-15%	.	-9%
COc1cccc(NC(=O)CCC2CCN(C(=O)c3ccc(C(C)=O)s3)CC2)c1	-4%	11%	-7%	0%	16%	28%
CCc1noc(C)c1C(=O)Nc1cc(S(=O)(=O)N2CCOCC2)ccc1N1CCN(CC)CC1	-7%	.	-19%	-4%	27%[2.33 µM]	2%
COc1ccc2[nH]c(=O)c(CN(Cc3ccc(C)cc3)Cc3nnnn3CC3CCCO3)cc2c1 (configuration not stated)	-36%	16µM*	-16%	-7%	?	7%

Source: PubChem BioAssay (National Center for Advancing Translational Sciences (NCATS))
